Data published in ChEMBL document CHEMBL3988442, “University of Dundee, Small-Polar-MMV Screening Library” (2021).
For part of these data: Measured potencies and affinities stand elsewhere.

Experiments:
Parameters in all cases: scale not given: direction of the effect not stated beside the values
[1] = target: Protein translocase subunit SecA (Escherichia coli (strain K12)) (UniProt P10408); experiment: Assay to Identify E. coli SecA ATPase Inhibitors; type: functional; conditions: 30 µM
[2] = target: T1, Ubiquitin-activating enzyme e1, putative (Leishmania donovani (strain BPK282A1)) (UniProt E9BSI1); experiment: Leishmania donovani Ubiquitin Activating Enzyme (LdE1); type: functional; conditions: 30 µM
T1 sequence (whole entry): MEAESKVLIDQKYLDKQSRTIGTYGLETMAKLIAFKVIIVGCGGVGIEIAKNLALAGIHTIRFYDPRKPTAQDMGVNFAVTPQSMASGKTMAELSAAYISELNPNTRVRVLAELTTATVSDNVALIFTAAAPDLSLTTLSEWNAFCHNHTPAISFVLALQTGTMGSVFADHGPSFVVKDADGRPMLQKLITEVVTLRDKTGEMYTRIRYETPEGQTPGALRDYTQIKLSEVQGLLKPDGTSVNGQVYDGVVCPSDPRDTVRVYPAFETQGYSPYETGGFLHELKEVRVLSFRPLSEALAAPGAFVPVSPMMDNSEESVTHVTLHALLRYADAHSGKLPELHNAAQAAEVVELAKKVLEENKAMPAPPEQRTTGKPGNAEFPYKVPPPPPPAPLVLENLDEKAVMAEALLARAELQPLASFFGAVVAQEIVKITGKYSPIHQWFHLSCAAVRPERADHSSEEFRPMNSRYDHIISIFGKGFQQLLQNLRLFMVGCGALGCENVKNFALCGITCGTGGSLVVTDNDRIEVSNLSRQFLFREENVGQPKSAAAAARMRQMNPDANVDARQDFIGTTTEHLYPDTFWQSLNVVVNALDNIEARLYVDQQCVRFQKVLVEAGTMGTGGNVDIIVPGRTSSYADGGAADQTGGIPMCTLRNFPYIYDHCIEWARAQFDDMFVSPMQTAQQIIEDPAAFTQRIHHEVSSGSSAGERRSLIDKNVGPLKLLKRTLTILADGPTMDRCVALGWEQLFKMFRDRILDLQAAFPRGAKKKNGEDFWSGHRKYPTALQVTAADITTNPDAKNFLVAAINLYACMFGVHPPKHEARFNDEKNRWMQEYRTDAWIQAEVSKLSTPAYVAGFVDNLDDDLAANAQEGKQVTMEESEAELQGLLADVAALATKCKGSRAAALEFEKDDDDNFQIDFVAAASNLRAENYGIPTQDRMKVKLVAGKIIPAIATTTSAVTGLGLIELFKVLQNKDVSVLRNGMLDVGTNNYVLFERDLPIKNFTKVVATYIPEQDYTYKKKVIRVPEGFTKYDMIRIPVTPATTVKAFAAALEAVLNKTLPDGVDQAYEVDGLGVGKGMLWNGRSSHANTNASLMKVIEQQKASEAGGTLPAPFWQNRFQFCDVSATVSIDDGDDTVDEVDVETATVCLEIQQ

[3] = target: AMP-activated protein kinase, AMPK (Homo sapiens) (UniProt P54646+O43741+P54619+Q9UGJ0+Q9Y478+Q13131+Q9UGI9); experiment: AMP-dependent Kinase enzyme assay. An in vitro enzyme assay that detects ADP turnover that is directly proportional to AMPK activity. This uses naive AMPK that is activated during the assay with MK-8722; type: functional; conditions: 30 µM
[4] = target: Sialic acid-binding Ig-like lectin 9 (Homo sapiens) (UniProt Q9Y336); experiment: Hs-Siglec9 ALPHAscreen SOP 20170721; conditions: 10 µM
Sequence of Sialic acid-binding Ig-like lectin 9 (Homo sapiens) (Q9Y336 whole entry): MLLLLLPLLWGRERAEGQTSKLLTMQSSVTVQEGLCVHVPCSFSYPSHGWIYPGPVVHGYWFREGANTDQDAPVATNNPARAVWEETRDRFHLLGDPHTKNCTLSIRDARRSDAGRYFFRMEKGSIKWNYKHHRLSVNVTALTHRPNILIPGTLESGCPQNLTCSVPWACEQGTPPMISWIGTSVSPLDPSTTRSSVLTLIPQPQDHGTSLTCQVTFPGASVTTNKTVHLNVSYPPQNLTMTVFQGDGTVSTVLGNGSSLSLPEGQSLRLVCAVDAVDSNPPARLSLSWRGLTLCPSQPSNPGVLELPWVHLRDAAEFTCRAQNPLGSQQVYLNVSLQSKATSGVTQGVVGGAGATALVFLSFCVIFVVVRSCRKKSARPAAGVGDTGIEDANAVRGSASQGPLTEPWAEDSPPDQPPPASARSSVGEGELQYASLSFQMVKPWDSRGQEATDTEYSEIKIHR

[5] = system: Trypanosoma cruzi; experiment: Trypanosoma cruzi phosphomannomutase and mannose-1-phosphate guanylyltransferase assay; type: functional; conditions: 10 µM
[6] = target: T2, Arginase-2, mitochondrial (Homo sapiens) (UniProt P78540); experiment: in vitro enzyme assay to detect the production of urea directly proportional to the activity of Arginase II; type: functional; conditions: 33.3 µM; also: in the data most compounds retested in dose-response had high values
T2 sequence (whole entry): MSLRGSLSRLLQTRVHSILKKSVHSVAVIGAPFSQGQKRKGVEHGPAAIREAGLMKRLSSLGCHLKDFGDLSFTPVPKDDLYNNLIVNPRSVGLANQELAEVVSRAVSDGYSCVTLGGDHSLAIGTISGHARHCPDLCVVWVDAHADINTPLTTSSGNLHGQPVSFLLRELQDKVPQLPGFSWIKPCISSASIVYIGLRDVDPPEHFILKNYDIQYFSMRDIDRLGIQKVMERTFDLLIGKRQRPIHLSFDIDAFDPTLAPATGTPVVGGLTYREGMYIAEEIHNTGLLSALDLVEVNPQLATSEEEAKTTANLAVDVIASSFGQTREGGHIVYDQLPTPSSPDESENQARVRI

[7] = target: T3, Proteasome subunit beta (Trypanosoma cruzi) (UniProt O96673); experiment: Trypanosoma cruzi proteasome chymotrypsin-like activity (TcProtChymo) assay.; also: in the data most compounds retested in dose-response had high values; type: functional; conditions: 9.37 µM
T3 sequence (whole entry): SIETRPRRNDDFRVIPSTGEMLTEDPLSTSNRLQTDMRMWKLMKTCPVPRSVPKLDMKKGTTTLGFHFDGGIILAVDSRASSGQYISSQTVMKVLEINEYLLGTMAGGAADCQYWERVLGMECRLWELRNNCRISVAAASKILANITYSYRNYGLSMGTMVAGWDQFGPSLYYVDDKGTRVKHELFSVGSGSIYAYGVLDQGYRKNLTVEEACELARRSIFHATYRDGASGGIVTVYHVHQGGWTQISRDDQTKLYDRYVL

[8] = organism: Homo sapiens; experiment: To identify inhibition of the IFN signalling (Jak-Stat) pathway via expression of an eGFP reporter gene under the control of an IFN-stimulated response element (ISRE) containing MxA promoter.; type: functional; conditions: 30 µM
[9] = target: T4, Tyrosyl-tRNA synthetase, putative (Trypanosoma cruzi (strain CL Brener)) (UniProt Q4DSP6); experiment: Trypanosoma cruzi tyrosyl tRNA synthetase (TcYRS) _High Tyrosine SOP; type: functional; conditions: 30 µM; also: in the data most compounds retested in dose-response had high values
T4 sequence (whole entry): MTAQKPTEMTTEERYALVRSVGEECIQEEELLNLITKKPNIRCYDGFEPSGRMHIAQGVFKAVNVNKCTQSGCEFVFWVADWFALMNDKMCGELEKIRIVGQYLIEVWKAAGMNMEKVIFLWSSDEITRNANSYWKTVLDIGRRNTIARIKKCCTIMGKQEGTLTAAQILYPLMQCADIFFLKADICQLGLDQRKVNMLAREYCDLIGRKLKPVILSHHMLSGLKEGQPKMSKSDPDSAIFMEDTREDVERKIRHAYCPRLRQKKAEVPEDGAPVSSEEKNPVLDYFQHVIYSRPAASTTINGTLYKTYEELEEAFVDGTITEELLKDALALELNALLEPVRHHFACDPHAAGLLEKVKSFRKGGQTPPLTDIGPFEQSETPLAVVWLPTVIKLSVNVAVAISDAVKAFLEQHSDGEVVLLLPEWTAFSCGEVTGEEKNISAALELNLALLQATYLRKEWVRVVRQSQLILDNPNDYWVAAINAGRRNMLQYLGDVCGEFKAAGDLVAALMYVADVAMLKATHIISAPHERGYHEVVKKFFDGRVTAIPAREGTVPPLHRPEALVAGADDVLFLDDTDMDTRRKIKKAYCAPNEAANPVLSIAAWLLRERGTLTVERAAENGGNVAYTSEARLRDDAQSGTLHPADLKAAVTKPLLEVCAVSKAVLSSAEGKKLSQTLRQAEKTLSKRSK

[10] = target: T4, Tyrosyl-tRNA synthetase, putative (Trypanosoma cruzi (strain CL Brener)); experiment: Trypanosoma cruzi tyrosyl tRNA synthetase (TcYRS) SOP; type: functional; conditions: 30 µM
[11] = target: Chromo domain-containing protein 1 (Saccharomyces cerevisiae (strain ATCC 204508 / S288c) (Baker's yeast)) (UniProt P32657); experiment: ScCHD-1 Enzyme Inhibition Assay; type: functional; conditions: 30 µM; also: in the data most compounds retested in dose-response had high values
Sequence of Chromo domain-containing protein 1 (Saccharomyces cerevisiae (strain ATCC 204508 / S288c) (Baker's yeast)) (P32657 whole entry, the tested form may be a part): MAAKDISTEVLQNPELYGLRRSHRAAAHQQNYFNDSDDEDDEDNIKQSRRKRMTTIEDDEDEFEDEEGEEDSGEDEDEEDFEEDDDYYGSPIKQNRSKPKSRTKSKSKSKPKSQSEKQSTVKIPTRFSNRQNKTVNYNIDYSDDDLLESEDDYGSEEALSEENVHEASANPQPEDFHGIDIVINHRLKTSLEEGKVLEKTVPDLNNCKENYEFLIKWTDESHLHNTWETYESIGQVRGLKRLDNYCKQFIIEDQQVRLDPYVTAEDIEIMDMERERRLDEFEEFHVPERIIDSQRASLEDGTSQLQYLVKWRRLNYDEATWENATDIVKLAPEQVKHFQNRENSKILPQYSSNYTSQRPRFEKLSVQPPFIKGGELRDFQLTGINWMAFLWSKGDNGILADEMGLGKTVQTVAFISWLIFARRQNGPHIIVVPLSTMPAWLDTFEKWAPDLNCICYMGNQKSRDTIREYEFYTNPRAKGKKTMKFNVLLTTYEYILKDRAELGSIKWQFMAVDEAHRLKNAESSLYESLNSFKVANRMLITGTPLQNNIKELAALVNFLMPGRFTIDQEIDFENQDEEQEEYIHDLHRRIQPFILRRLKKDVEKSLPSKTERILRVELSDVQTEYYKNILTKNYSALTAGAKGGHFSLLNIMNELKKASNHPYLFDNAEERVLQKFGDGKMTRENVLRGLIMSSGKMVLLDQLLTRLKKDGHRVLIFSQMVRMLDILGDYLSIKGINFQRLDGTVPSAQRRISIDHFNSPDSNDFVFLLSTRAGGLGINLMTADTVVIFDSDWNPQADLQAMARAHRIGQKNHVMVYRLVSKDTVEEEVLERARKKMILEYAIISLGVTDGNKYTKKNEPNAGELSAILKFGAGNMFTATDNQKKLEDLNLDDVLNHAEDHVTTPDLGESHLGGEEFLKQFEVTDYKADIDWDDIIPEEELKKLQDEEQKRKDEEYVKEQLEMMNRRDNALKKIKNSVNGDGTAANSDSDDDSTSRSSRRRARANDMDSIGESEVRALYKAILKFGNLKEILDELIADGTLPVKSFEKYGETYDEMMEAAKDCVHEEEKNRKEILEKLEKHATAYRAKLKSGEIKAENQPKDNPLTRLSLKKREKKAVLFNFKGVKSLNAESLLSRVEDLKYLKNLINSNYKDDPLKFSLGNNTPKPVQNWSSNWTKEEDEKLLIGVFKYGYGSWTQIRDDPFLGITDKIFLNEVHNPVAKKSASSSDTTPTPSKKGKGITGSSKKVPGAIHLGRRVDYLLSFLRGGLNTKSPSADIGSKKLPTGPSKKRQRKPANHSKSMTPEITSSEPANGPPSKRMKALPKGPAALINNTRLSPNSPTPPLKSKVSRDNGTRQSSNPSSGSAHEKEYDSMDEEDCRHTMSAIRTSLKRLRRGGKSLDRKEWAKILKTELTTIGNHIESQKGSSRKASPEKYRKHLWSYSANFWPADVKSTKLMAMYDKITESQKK

Sequence of Protein translocase subunit SecA (Escherichia coli (strain K12)) (P10408 whole entry): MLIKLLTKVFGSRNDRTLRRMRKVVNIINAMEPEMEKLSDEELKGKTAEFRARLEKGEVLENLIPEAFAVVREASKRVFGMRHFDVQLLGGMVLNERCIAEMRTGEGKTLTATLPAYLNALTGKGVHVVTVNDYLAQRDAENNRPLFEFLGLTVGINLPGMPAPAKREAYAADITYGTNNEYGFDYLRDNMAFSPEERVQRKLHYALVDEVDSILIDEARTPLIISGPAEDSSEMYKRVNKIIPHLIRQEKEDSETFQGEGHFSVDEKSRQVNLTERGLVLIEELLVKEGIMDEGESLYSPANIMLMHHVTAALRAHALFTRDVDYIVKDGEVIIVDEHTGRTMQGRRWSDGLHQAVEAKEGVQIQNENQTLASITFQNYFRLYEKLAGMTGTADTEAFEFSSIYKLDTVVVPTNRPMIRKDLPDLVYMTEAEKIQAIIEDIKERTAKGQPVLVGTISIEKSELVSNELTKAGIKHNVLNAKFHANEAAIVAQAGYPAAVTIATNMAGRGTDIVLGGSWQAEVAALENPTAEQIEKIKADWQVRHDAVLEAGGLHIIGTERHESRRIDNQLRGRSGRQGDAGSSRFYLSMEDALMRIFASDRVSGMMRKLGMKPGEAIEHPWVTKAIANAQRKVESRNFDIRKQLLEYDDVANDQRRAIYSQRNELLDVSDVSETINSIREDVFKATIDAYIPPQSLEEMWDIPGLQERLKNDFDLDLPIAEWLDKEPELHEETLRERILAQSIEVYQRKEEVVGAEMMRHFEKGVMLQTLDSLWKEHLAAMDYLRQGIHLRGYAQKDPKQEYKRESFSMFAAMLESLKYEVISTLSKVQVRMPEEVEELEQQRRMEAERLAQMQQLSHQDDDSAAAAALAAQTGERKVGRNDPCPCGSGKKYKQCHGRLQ

Row | Compound | Percent Effect [1] [%] | Percent Effect [2] [%] | Percent Effect [3] [%] | Percent Effect [4] [%] | Percent Effect [5] [%] | Percent Effect [6] [%] | Percent Effect [7] [%] | Percent Effect [8] [%] | Percent Effect [9] [%] | Percent Effect [10] [%] | Percent Effect [11] [%]
1 | CCN(CC)C(=O)c1nnc2ccc(N3CCOCC3)cc2n1 | -7.46 | 9.33 | -17.9 | 3.43 | 7.27 | -7.57 | 14.1 | 11.4 | 3.17 | 12.8 | -14.1
2 | COCCN(C)CCN1CC2(CCN(C3CCCOC3)CC2)OC1=O (stereo unspecified) | -2.07 | 20.8 | -4.24 | 3.41 | 0.295 | -11 | 16.5 | 11.4 | 3.23 | 18.5 | -6.77
3 | Cc1cc(C[C@@H]2COC[C@@H]2NC(=O)CN2CCCN(C)CC2)on1 | -3.19 | 16.4 | 2.04 | 6.47 | 6.27 | 4.54 | 13.3 | 4.37 | 8.6 | -55 | -6.96
4 | O=C(NCc1ccco1)[C@H]1C[C@H]2OCC[C@H]2N(C(=O)c2ccncc2)C1 | -2.12 | -2.67 | 11.1 | 21.8 | 0.193 | -50 | 7.18 | -21.2 | 3.12 | 2.5 | -1.86
5 | CC1CCCN(Cc2csc(-c3ncccn3)n2)CC1 (stereo unspecified) | -3.33 | -16.2 | -12.5 | 18.6 | 8.26 | -1.66 | 20.5 | 29.2 | 13.9 | 15.8 | 2.62
6 | O=C(NC1CC1)[C@@H]1CCO[C@@H]2CCN(C3CCOCC3)C[C@H]21 | -7.35 | 2.6 | 3.75 | 6.23 | 4.62 | 5.52 | 8.49 | -3.98 | 6.45 | 13.6 | 0.47
